From PubChem BioAssay AID1159580 (chemical genetic matrix, 2015)
The campaign covered roughly 5,500 compounds. About 2,000 (36%) were called active. Roughly 18% stayed inconclusive and do not appear here. No stated cut-off is given here; in the data, active means normalized growth mostly below about 0.91 (no sharp cut-off); inconclusive means no clear call, values can overlap the other calls; inactive means mostly above about 0.92. The list shows a part of the results.

Test: chemical genetic growth profiling, strain panel (AID 1159580);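 further: tested at 20 µM; growth read once vehicle control cultures reached saturation at 30 °C; 1 = growth at the plate median or of vehicle wells; lower values mean less growth of the strain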
Conditions: S. cerevisiae deletion strains, growth OD

Measured: normalized growth

CCOC(=O)c1c(C)n(-c2ccccc2)c2ccc(O)cc12
inactive: locus YAL013W, strain DEP1, hits give low values 0.998 | locus YBR229C, strain ROT2, hits give low values 1 | locus YDL101C, strain DUN1, hits give low values 0.995 | locus YDR150W, strain NUM1, hits give low values 1 | locus YEL061C, strain CIN8, hits give low values 0.965 | locus YGR078C, strain PAC10, hits give low values 0.995 | locus YHR030C, strain SLT2, hits give low values 0.923 | locus YHR087W, strain rtc3, hits give low values 0.993 | locus YJR043C, strain POL32, hits give low values 1.03 | locus YJR075W, strain HOC1, hits give low values 0.989 | locus YLR039C, strain RIC1, hits give low values 1.02 | locus YLR058C, strain SHM2 (second series), hits give low values 0.985 | locus YLR085C, strain ARP6, hits give low values 0.931 | locus YLR262C, strain YPT6, hits give low values 0.984 | locus YML094W, strain GIM5, hits give low values 0.94 | locus YMR219W, strain ESC1, hits give low values 0.999 | locus YMR263W, strain SAP30, hits give low values 0.956 | locus YNL128W, strain TEP1, hits give low values 0.99 | locus YNL153C, strain GIM3, hits give low values 0.976 | locus YNL322C, strain KRE1, hits give low values 0.998 | locus YNR030W, strain Alg12, hits give low values 0.963 | locus YPL055C, strain LGE1, hits give low values 0.982 | locus YPL241C, strain CIN2, hits give low values 0.979 | locus YPR135W, strain CTF4, hits give low values 0.911
